Source: PubChem
The full list was thinned out, with hits kept by preference.
IDE exosite FP: exo-site inhibitors of human insulin-degrading enzyme | AID 1259349 | purified IDE, FL-6b probe fluorescence polarization; stronger effect = lower value | P14735 | z-score at 20 µM | 6.3% of 17,000 active;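 active means z-score of -3 or lower, meaning strong loss of probe binding signal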;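 further: His-tagged human IDE residues 42-1019 made in E. coli with 30 nM FL-6b probe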
Active calls of the source: *; ! = a repeat was not active.

SMILES	IDE exosite FP
CC(C)NC(=O)N1CCCCN2[C@H](CO)[C@@H](c3ccc(C#Cc4ccccc4F)cc3)[C@H]2C1	-10.4*
O=C(c1ccccc1)N1CC(=O)N2[C@@H](CO)[C@H](c3ccc(/C=C/c4ccccc4)cc3)[C@@H]2C1	-3.39*
COc1ccc(NC(=O)N2CC(=O)N3[C@H](CO)[C@H](c4ccc(-c5ccc(C)cc5)cc4)[C@@H]3C2)cc1	1.08
CN1CCCCN2[C@H](CO)[C@@H](c3ccc(-c4ccc(F)cc4)cc3)[C@@H]2C1	0.111
CCCC#Cc1ccc([C@@H]2[C@H]3CN(S(=O)(=O)CC)CCCCN3[C@H]2CO)cc1	-0.0617
O=C(c1cnccn1)N1CC(=O)N2[C@@H](CO)[C@@H](c3ccc(C#CCC4CCCC4)cc3)[C@@H]2C1	1.39
O=C(NC1CCCCC1)N1CC(=O)N2[C@H](CO)[C@@H](c3ccc(-c4ccccc4)cc3)[C@H]2C1	-5.2*
CC(=O)N1CCCCN2[C@H](CO)[C@@H](c3ccc(-c4cccc(C)c4)cc3)[C@H]2C1	-5.65*
Cc1ccccc1S(=O)(=O)N1CCCCN2[C@H](CO)[C@H](c3ccc(-c4cccnc4)cc3)[C@H]2C1	0.437
OC[C@@H]1[C@H](c2ccc(-c3ccccc3F)cc2)[C@@H]2CN(Cc3cncnc3)CCCCN12	-1.62
CC(=O)N1[C@H](CO)[C@H](c2ccccc2)[C@@H]1CN(C(=O)c1ccc(F)cc1)C(C)C	4.83
COc1cc(CN2[C@@H]3CNC[C@H]2C3c2ccc(-c3ccc(C#N)cc3)cc2)cc(OC)c1 (stereo not given in full)	0.446
COc1ccc2c3c(n(C)c2c1)[C@@H](CO)N(C)CC31CN(C(=O)C2CCC2)C1	-1.24
OC[C@H]1[C@H](c2ccc(C#Cc3ccccc3F)cc2)[C@@H]2CN(Cc3cncnc3)CCCCN12	-2.3
OC[C@@H]1[C@@H](c2ccc(C#Cc3ccccc3F)cc2)[C@H]2CN(Cc3cncnc3)CCCCN12	-1.6
O=C(Cc1cccnc1)N1CC(=O)N2[C@H](CO)[C@H](c3ccc(C#CC4CC4)cc3)[C@@H]2C1	1.21
O=C(CN1CCOCC1)N1CCCCN2[C@H](CO)[C@@H](c3ccc(Br)cc3)[C@@H]2C1	1.12
COCC#Cc1ccc([C@@H]2[C@H]3CN(C(=O)Nc4cc(F)ccc4F)CC(=O)N3[C@H]2CO)cc1	-0.913
Cc1cccc(-c2ccc([C@@H]3[C@@H](CO)N4CCCCN(S(=O)(=O)c5cccs5)C[C@@H]34)cc2)c1	-3.77*
Cc1ccc(-c2ccc([C@H]3[C@H](CO)N4CCCCN(C(=O)c5ccncc5)C[C@@H]34)cc2)cc1	-0.738
Cc1ccccc1S(=O)(=O)N1CCCCN2[C@H](CO)[C@@H](c3ccc(-c4cccc(F)c4)cc3)[C@@H]2C1	-7.34*
COc1ccccc1-c1ccc([C@@H]2[C@H](C#N)N(C(=O)C3CC3)[C@H]2CO)cc1	-5.92*
CC(C)NC(=O)N1CCCCN2[C@@H](CO)[C@@H](c3ccc(C#C[C@H](C)O)cc3)[C@@H]2C1	0.296
COc1ccc(CN(C)C[C@@H]2Oc3ccc(NC(=O)Nc4ccc5c(c4)OCO5)cc3CC(=O)N([C@@H](C)CO)C[C@H]2C)cc1	1.31
C[C@@H]1CCCCO[C@H](CN(C)S(C)(=O)=O)[C@@H](C)CN([C@@H](C)CO)C(=O)c2cc(NC(=O)NC3CCCCC3)ccc2O1	0.0589
SMILES	IDE exosite FP
Cc1ccccc1-c1ccc(C2[C@@H]3CN(C(=O)c4ccc(F)cc4)C[C@H]2N3)cc1 (stereo not given in full)	-10.1*!
O=C(Nc1ccccc1)N1CC(=O)N2[C@H](C1)[C@H](c1ccc(-c3ccc(F)cc3)cc1)[C@@H]2CO	-0.228
COc1ccc(-c2ccc([C@H]3[C@@H](C#N)N(C(=O)NC(C)C)[C@@H]3CO)cc2)cc1	-1.34
O=C(Nc1cc(F)ccc1F)N1CC(=O)N2[C@@H](CO)[C@@H](c3ccc(-c4cccnc4)cc3)[C@@H]2C1	1.87
COc1cccc(-c2ccc([C@@H]3[C@@H](CO)N4CCCCN(C(=O)NC(C)C)C[C@@H]34)cc2)c1	-5.97*
O=C(NCc1ccccc1F)[C@H]1[C@H](CO)[C@H]2Cn3c(cccc3=O)[C@H]2N1CC1CCCC1	0.142
COc1ccc([C@H]2CC=CC[C@@H](C)Oc3ccccc3C(=O)N(C)[C@H](Cc3ccccc3)C(=O)N2)c(OC)c1 (mixture of isomers)	2.03
O=C(Cc1ccccc1)N1CC(=O)N2[C@H](CO)[C@H](c3ccc(Br)cc3)[C@H]2C1	-1.63
O=C(NCc1ccc(F)cc1)[C@H]1[C@H](CO)[C@H]2Cn3c(cccc3=O)[C@H]2N1C(=O)c1cccnc1	-0.137
CO[C@H](CN(C)S(=O)(=O)c1cccc(Cl)c1)[C@@H](C)CN(C(=O)Nc1ccccc1F)[C@H](C)CO	0.202
CN(C)C(=O)c1cccc(-c2ccc(C3[C@H]4CNC[C@@H]3N4C(=O)Nc3cccc(Cl)c3)cc2)c1 (stereo not given in full)	-0.236
O=C(c1ccncc1)N1CCCCN2[C@H](CO)[C@@H](c3ccc(-c4ccccc4)cc3)[C@@H]2C1	0.823
CCCC(=O)N1CCC2(CC1)CN(C(=O)C1CCC1)[C@@H](CO)c1[nH]c3cc(OC)ccc3c12	-1.44
CCCC#Cc1ccc([C@@H]2[C@H]3CN(S(=O)(=O)Cc4ccccc4)CCCCN3[C@H]2CO)cc1	3.78
O=C(NC1CCCCC1)N1CC(=O)N2[C@H](C1)[C@H](c1ccc(-c3ccncc3)cc1)[C@@H]2CO	-0.153
O=C(Nc1ccccc1F)N1CC(=O)N2[C@@H](CO)[C@H](c3ccc(C#Cc4ccccc4)cc3)[C@@H]2C1	-8.86*
O=C(c1ccccc1)N1CC(=O)N2[C@H](C1)[C@@H](c1ccc(/C=C/c3ccccc3)cc1)[C@@H]2CO	-2.63
CC(C)NC(=O)N1CCCCN2[C@H](C1)[C@H](c1ccc(C#CC3CC3)cc1)[C@@H]2CO	-2.35
COCC#Cc1ccc([C@H]2[C@@H](CO)N3C(=O)CN(C(=O)Nc4cc(F)ccc4F)C[C@@H]23)cc1	0.107
COc1ccccc1-c1ccc([C@@H]2[C@@H](CO)N3CCCCN(C(=O)c4cccnc4)C[C@H]23)cc1	0.0789
Cc1ccc(-c2ccc([C@H]3[C@@H](CO)N4CCCCN(Cc5cncnc5)C[C@H]34)cc2)cc1	-0.174
COc1ccccc1-c1ccccc1[C@@H]1[C@@H](CO)N(C(=O)C2CCC2)[C@H]1C#N	2.69
O=C(Cc1ccccc1)N1CC(=O)N2[C@H](CO)[C@@H](c3ccc(C#Cc4ccccc4)cc3)[C@@H]2C1	-0.472
COc1cccc(NC(=O)Nc2ccc3c(c2)C(=O)N(C)C[C@H](OC)[C@H](C)CN[C@H](C)CO3)c1	1.65
Cn1cnc(S(=O)(=O)N2CCCCN3[C@H](CO)[C@H](c4ccc(-c5cccc(F)c5)cc4)[C@H]3C2)c1	-1.28
SMILES	IDE exosite FP
O=C(Cc1ccccc1)N1CC(=O)N2[C@H](CO)[C@H](c3ccc(C#Cc4ccccc4)cc3)[C@@H]2C1	-7.01*
CO[C@@H]1CN(C)C(=O)c2ccc(NS(=O)(=O)CC(F)(F)F)cc2OC[C@@H](C)N(Cc2nccs2)C[C@H]1C	-0.547
O=C(Cc1cccnc1)N1CC(=O)N2[C@H](C1)[C@@H](c1ccc(/C=C/c3ccccc3)cc1)[C@@H]2CO	-4.73*
Cc1ccccc1S(=O)(=O)N1CC(=O)N2[C@H](CO)[C@@H](c3ccc(C#Cc4ccccc4)cc3)[C@@H]2C1	0.0775
COc1cccc(C#Cc2ccc([C@H]3[C@@H](CO)N4C(=O)CN(C(=O)c5ccncc5)C[C@@H]34)cc2)c1	-7.29*
COCC(=O)N1[C@H](C#N)[C@@H](c2ccccc2-c2cccc(OC)c2)[C@@H]1CO	1.81
